Activity calls are given as the source filed them. The calls were made as follows: active = hit-call score of the fitted dose curve at least 0.9, where 1 is the maximum; inactive = score below 0.9.
Tests used:
Conditions in all cases: mRNA level, 48 h; actives raise or lower the signal
[1] = read-out: growth arrest and DNA damage 45 (GADD45A), GADD45A (gene 1647); experiment: LTEA_HepaRG_GADD45A: Life Technologies and Expression Analysis (LTEA) Assay for growth arrest and DNA damage 45 (GADD45A) using HepaRG (AID 2283458)
Summary of the method: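 Differentiated HepaRG cells exposed 48 h in serum-free induction medium to 8 concentrations, top 100 uM in half-log steps, 0.5% DMSO. GADD45A mRNA quantified by qRT-PCR, normalized to ACTB, GAPDH and POLR2A; bidirectional fit versus DMSO.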

[2] = read-out: Forkhead box O3 (FOXO3), FOXO3 (gene 2309); experiment: LTEA_HepaRG_FOXO3: Life Technologies and Expression Analysis (LTEA) Assay for Forkhead box O3 (FOXO3) using HepaRG (AID 2283459)
Summary of the method: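 Differentiated human HepaRG cells in serum-free induction medium were exposed in duplicate for 48 h to eight half-log concentrations up to 100 uM in 0.5% DMSO. FOXO3 mRNA was quantified by qRT-PCR, normalized to ACTB, GAPDH and POLR2A, with bidirectional fitting versus DMSO.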

[3] = read-out: ABC Transporter (ABCB1), ABCB1 (gene 5243); experiment: LTEA_HepaRG_ABCB1: Life Technologies and Expression Analysis (LTEA) Assay for ABC Transporter (ABCB1) using HepaRG (AID 2283460)
Summary of the method: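 Differentiated human HepaRG cells, plated 48 h then switched to serum-free induction medium, were exposed in duplicate to eight half-log concentrations up to 100 uM in 0.5% DMSO for 48 h. ABCB1 mRNA was measured by TaqMan qRT-PCR, normalized to ACTB/GAPDH/POLR2A.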

[4] = read-out: growth arrest and DNA damage 45 (GADD45B), GADD45B (gene 4616); experiment: LTEA_HepaRG_GADD45B: Life Technologies and Expression Analysis (LTEA) Assay for growth arrest and DNA damage 45 (GADD45B) using HepaRG (AID 2283461)
Summary of the method: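 Values are bidirectional concentration-response fits against 0.5% DMSO controls. Underlying data: qRT-PCR mRNA levels in human HepaRG liver cells treated 48 h in serum-free induction medium, eight concentrations topping at 100 uM.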

[5] = read-out: ABC Transporter (ABCC3), ABCC3 (gene 8714); experiment: LTEA_HepaRG_ABCC3: Life Technologies and Expression Analysis (LTEA) Assay for ABC Transporter (ABCC3) using HepaRG (AID 2283462)
Summary of the method: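 Differentiated HepaRG liver cells receive test chemicals at eight concentrations (max 100 uM) for 48 h. Expression of ABCC3 is quantified by qRT-PCR against ACTB, GAPDH and POLR2A, and activity is fitted in both directions against the DMSO control.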

[6] = read-out: ABC Transporter (ABCB11), ABCB11 (gene 8647); experiment: LTEA_HepaRG_ABCB11: Life Technologies and Expression Analysis (LTEA) Assay for ABC Transporter (ABCB11) using HepaRG (AID 2283463)
Summary of the method: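 Differentiated human HepaRG cells were exposed for 48 h in serum-free induction medium to eight half-log concentrations up to 100 uM in 0.5% DMSO. ABCB11 mRNA was quantified by qRT-PCR, normalized to ACTB, GAPDH and POLR2A, and fitted bidirectionally versus DMSO.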

[7] = read-out: ABC Transporter (ABCC2), ABCC2 (gene 1244); experiment: LTEA_HepaRG_ABCC2: Life Technologies and Expression Analysis (LTEA) Assay for ABC Transporter (ABCC2) using HepaRG (AID 2283464)
Summary of the method: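 Gene expression of ABCC2 was determined by qRT-PCR in HepaRG cells exposed 48 h to chemicals (highest 100 uM, half-log dilutions). Activity was fitted in both directions relative to 0.5% DMSO vehicle.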

[8] = read-out: Broad substrate specificity ATP-binding cassette transporter ABCG2 (Homo sapiens) (UniProt Q9UNQ0); experiment: LTEA_HepaRG_ABCG2: Life Technologies and Expression Analysis (LTEA) Assay for ABC Transporter (ABCG2) using HepaRG (AID 2283465)
Summary of the method: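 Differentiated HepaRG cells in serum-free induction medium were exposed for 48 h, in duplicate, to eight half-log concentrations up to 100 uM in 0.5% DMSO. ABCG2 mRNA was measured by TaqMan qRT-PCR, normalized to ACTB, GAPDH and POLR2A, and fitted bidirectionally versus DMSO.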

[9] = read-out: ATP-citrate lyase (ACLY), ACLY (gene 47); experiment: LTEA_HepaRG_ACLY: Life Technologies and Expression Analysis (LTEA) Assay for ATP-citrate lyase (ACLY) using HepaRG (AID 2283466)
Summary of the method: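 Differentiated human HepaRG cells in serum-free induction medium exposed 48 h, in duplicate, to eight half-log concentrations from 100 uM top in 0.5% DMSO; ACLY mRNA measured by qRT-PCR, normalized to ACTB, GAPDH, POLR2A, fitted bidirectionally versus DMSO.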

[10] = read-out: Peroxisomal acyl-coenzyme A oxidase 1 (ACOX1) gene, ACOX1 (gene 51); experiment: LTEA_HepaRG_ACOX1: Life Technologies and Expression Analysis (LTEA) Assay for Peroxisomal acyl-coenzyme A oxidase 1 (ACOX1) gene using HepaRG (AID 2283467)
Summary of the method: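 Differentiated human HepaRG cells were exposed in duplicate for 48 h in serum-free induction medium to eight half-log concentrations up to 100 uM in 0.5% DMSO. ACOX1 mRNA was then quantified by TaqMan qRT-PCR, normalized to ACTB, GAPDH and POLR2A.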

[11] = read-out: Alkaline Phosphatase, Placental (ALPP) gene, ALPP (gene 250); experiment: LTEA_HepaRG_ALPP: Life Technologies and Expression Analysis (LTEA) Assay for Alkaline Phosphatase, Placental (ALPP) gene using HepaRG (AID 2283468)
Summary of the method: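 Expression of ALPP was quantified by qRT-PCR against three housekeeping genes in human HepaRG cultures treated for 48 h with an eight-point concentration series up to 100 uM. Activity in either direction was fitted relative to 0.5% DMSO.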

[12] = read-out: Bcl-2 (BAD) gene, BAD (gene 572); experiment: LTEA_HepaRG_BAD: Life Technologies and Expression Analysis (LTEA) Assay for Bcl-2 (BAD) gene using HepaRG (AID 2283469)
Summary of the method: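 Differentiated human HepaRG cells in serum-free induction medium were exposed in duplicate for 48 h to eight concentrations (top 100 uM, half-log steps, 0.5% DMSO). BAD mRNA was quantified by qRT-PCR normalised to ACTB, GAPDH and POLR2A, with bidirectional fitting versus DMSO.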

[13] = read-out: Bcl-2 (BAX) gene, BAX (gene 581); experiment: LTEA_HepaRG_BAX: Life Technologies and Expression Analysis (LTEA) Assay for Bcl-2 (BAX) gene using HepaRG (AID 2283470)
Summary of the method: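 Differentiated HepaRG cells exposed 48 h in serum-free induction medium, eight half-log concentrations from 100 uM, in duplicate, 0.5% DMSO vehicle. BAX mRNA by TaqMan qRT-PCR, normalised to ACTB, GAPDH and POLR2A.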

[14] = read-out: adenosine kinase (ADK) gene, ADK (gene 132); experiment: LTEA_HepaRG_ADK: Life Technologies and Expression Analysis (LTEA) Assay for adenosine kinase (ADK) gene using HepaRG (AID 2283471)
Summary of the method: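 HepaRG (human liver), 48 h chemical exposure, 8-pt half-log series, top 100 uM, 0.5% DMSO vehicle. Readout: ADK mRNA by qRT-PCR vs housekeeping genes; bidirectional curve fit relative to DMSO baseline.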

[15] = read-out: Alpha-fetoprotein (AFP) gene, AFP (gene 174); experiment: LTEA_HepaRG_AFP: Life Technologies and Expression Analysis (LTEA) Assay for Alpha-fetoprotein (AFP) gene using HepaRG (AID 2283472)
Summary of the method: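 Differentiated human HepaRG cells exposed 48 h in serum-free induction medium, 8-point half-log series from 100 uM in 0.5% DMSO, duplicate. AFP mRNA by qRT-PCR, normalized to ACTB, GAPDH, POLR2A; bidirectional fit vs DMSO.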

BCL2L11 (gene 10018) = experiment: LTEA_HepaRG_BCL2L11: Life Technologies and Expression Analysis (LTEA) Assay for Bcl-2 (BCL2L11) gene using HepaRG (AID 2283473)
Summary of the method: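 Cells were plated, cultured 48 h, switched to serum-free induction medium, then dosed in duplicate for 48 h at eight half-log concentrations up to 100 uM. Lysates underwent RNA isolation and TaqMan qRT-PCR; gain or loss versus DMSO was fitted.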

[16] = read-out: Apoptosis regulator Bcl-2 (Homo sapiens) (UniProt P10415); experiment: LTEA_HepaRG_BCL2: Life Technologies and Expression Analysis (LTEA) Assay for Bcl-2 gene using HepaRG (AID 2283475)
Summary of the method: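 Differentiated human HepaRG cells in serum-free induction medium exposed 48 h, in duplicate, to 8-point half-log series from 100 uM in 0.5% DMSO. BCL2 mRNA by qRT-PCR (TaqMan/Fluidigm), normalized to ACTB, GAPDH, POLR2A; bidirectional fit against DMSO.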

[17] = read-out: Bcl-2 (BID) gene, BID (gene 637); experiment: LTEA_HepaRG_BID: Life Technologies and Expression Analysis (LTEA) Assay for Bcl-2 (BID) gene using HepaRG (AID 2283476)
Summary of the method: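 Gene expression by qRT-PCR in HepaRG cells after 48 h exposure, duplicate wells, eight half-log concentrations topping at 100 uM in 0.5% DMSO. Normalized to ACTB, GAPDH, POLR2A; bidirectional fitting relative to DMSO.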

Caspase-3 (Homo sapiens) = Caspase-3 (Homo sapiens) (UniProt P42574); experiment: LTEA_HepaRG_CASP3: Life Technologies and Expression Analysis (LTEA) Assay for cysteine-aspartic acid protease (CASP3) using HepaRG (AID 2283477)
Summary of the method: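 In HepaRG liver cells dosed for 48 h at up to 100 uM (eight-point, duplicate), CASP3 expression changes are scored by qRT-PCR. Activity is fitted in both directions with 0.5% DMSO as baseline.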

[18] = read-out: Apolipoprotein A-V (APOA5) gene, APOA5 (gene 116519); experiment: LTEA_HepaRG_APOA5: Life Technologies and Expression Analysis (LTEA) Assay for Apolipoprotein A-V (APOA5) gene using HepaRG (AID 2283474)
Summary of the method: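 Human liver HepaRG cells are treated 48 h with test chemicals (100 uM top, half-log dilutions, 0.5% DMSO). APOA5 mRNA induction or loss is measured by qRT-PCR relative to vehicle.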

Measured: AC50

Chain of Broad substrate specificity ATP-binding cassette transporter ABCG2 (Homo sapiens) (Q9UNQ0 whole entry, looked up): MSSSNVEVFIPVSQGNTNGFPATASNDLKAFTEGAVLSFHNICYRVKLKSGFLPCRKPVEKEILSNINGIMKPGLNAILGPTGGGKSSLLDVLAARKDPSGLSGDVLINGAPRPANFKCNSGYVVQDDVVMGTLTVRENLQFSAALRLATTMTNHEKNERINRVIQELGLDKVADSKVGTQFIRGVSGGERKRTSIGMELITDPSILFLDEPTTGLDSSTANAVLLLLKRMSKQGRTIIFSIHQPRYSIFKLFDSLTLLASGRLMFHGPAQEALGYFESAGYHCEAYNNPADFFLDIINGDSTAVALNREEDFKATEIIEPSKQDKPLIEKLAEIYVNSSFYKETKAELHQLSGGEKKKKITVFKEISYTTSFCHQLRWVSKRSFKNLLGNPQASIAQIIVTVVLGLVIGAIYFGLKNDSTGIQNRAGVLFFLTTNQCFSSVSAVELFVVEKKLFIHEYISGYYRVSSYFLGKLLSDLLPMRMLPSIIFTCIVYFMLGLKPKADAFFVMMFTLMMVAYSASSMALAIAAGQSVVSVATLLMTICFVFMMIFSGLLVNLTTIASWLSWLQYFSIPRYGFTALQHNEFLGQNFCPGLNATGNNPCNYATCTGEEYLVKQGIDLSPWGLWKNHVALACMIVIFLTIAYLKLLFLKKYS
Chain of Apoptosis regulator Bcl-2 (Homo sapiens) (P10415 whole entry, looked up): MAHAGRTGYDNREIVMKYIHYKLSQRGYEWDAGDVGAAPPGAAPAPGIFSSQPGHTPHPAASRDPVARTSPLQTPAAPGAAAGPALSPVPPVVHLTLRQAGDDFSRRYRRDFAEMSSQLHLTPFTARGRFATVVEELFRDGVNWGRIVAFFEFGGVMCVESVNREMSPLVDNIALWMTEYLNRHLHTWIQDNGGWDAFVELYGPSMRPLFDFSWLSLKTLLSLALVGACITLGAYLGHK
Chain of Caspase-3 (Homo sapiens) (P42574 whole entry, looked up): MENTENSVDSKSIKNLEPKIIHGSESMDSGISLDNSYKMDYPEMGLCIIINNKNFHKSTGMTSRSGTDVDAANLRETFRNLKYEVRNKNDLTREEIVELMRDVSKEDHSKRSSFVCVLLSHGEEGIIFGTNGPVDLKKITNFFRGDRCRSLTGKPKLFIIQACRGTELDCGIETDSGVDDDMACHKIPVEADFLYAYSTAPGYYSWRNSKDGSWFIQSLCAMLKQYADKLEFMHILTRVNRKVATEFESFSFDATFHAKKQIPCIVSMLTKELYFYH

CC(=O)OC1CC(C)OC(C)O1 (configuration not stated)
not listed: [18]
inactive: all other assays above

CC1(C)C(=O)NC(=O)N1CO
not listed: [16]
inactive: all other assays above

CCCCCCCCCCCCCCCCO
inactive: all assays above

C/C=C/c1ccc(OC)cc1
inactive: all assays above

CN(C)C(=O)NC1(c2ccccc2)CCN(CCC[C@]2(c3ccc(Cl)c(Cl)c3)CCCN(C(=O)c3ccccc3)C2)CC1
active: [1] 12.5 µM | [4] 20.3 µM | [6] 23.6 µM | [7] 19.4 µM | [11] 24 µM | [14] 12.5 µM | [18] 21.3 µM
not listed: [13] | [16]
inactive: all other assays above

CCc1cc(C2=C(C(=O)O)N(c3ccccc3C(F)(F)F)S(=O)(=O)c3ccccc32)cc2c1OCO2
active: [3] 3.3 µM | [6] 32.1 µM | [7] 1.64 µM | [8] 23.7 µM | [9] 65.2 µM | [13] 50 µM | [15] 65 µM | [18] 77.2 µM | [16] 79.9 µM
not listed: [11]
inactive: all other assays above

CS(=O)(=O)c1ccc([C@@H](C[C@H]2CCC(=O)C2)C(=O)Nc2cnccn2)cc1Cl
active: [1] 1.28 µM | [2] 9.92 µM | [3] 1.54 µM | [6] 11 µM | [7] 12.5 µM | [8] 1.29 µM | [12] 1.23 µM | [13] 25.4 µM | [14] 0.952 µM | [15] 0.908 µM | BCL2L11 (gene 10018) 1.15 µM | [18] 50 µM | [17] 2.25 µM | Caspase-3 (Homo sapiens) 0.843 µM
inactive: [4] | [5] | [9] | [10]

CC(=O)OCC(COC(C)=O)OC(C)=O
not listed: [13] | [18]
inactive: all other assays above

CC(C)(C)c1ccccc1
not listed: [13] | [16] | [18]
inactive: all other assays above

OCC(O)CO
not listed: [11] | [16] | [18]
inactive: all other assays above

CCN(CC)CCOc1ccc(C(=C(Cl)c2ccccc2)c2ccccc2)cc1
active: [3] 79.9 µM | [6] 24.9 µM | [7] 67.3 µM | [10] 13.3 µM | [11] 22.6 µM | [15] 17.9 µM | BCL2L11 (gene 10018) 76.5 µM
not listed: [13] | [16]
inactive: all other assays above

O=C1CCCCC1
active: [1] 0.0727 µM
not listed: [11]
inactive: all other assays above

O=NO
not listed: [13] | [16] | [18]
inactive: all other assays above

CCCCC(CC)CO (configuration not stated)
not listed: [13] | [16]
inactive: all other assays above

From PubChem BioAssay (EPA / NIEHS)
